# Source: PubChem BioAssay (EPA / NIEHS)
# Active and inactive are the calls of the source. How the source made its calls: active means hit-call score of the fitted dose curve at least 0.9, where 1 is the maximum; inactive means score below 0.9.
# How the values were obtained:
# [1] = BSK_CASM3C_SRB: Viability Assessment in the BioMAP Diversity Plus: CASM3C Assay (AID 2283050); conditions: primary human coronary artery smooth muscle cells;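 further: total protein by SRB staining as cytotoxicity measure in parallel cultures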
# [2] = read-out: Thrombomodulin, THBD (gene 7056); assay: BSK_CASM3C_Thrombomodulin: BioMAP Diversity Plus: CASM3C Assay for Thrombomodulin Biomarker Activity (AID 2283051); conditions: primary human coronary artery smooth muscle cells; actives raise or lower the signal;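 further: thrombomodulin protein level measured by ELISA 24 h after dosing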
# [3] = read-out: Tissue Factor, F3 (gene 2152); assay: BSK_CASM3C_TissueFactor: BioMAP Diversity Plus: CASM3C Assay for Tissue Factor Biomarker Activity (AID 2283052); conditions: primary human coronary artery smooth muscle cells; actives raise or lower the signal;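 further: cell surface tissue factor protein level read by ELISA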
# [4] = read-out: Urokinase-type plasminogen activator receptor (uPAR), PLAUR (gene 5329); assay: BSK_CASM3C_uPAR: BioMAP Diversity Plus: CASM3C Assay for Urokinase-type plasminogen activator receptor (uPAR) Biomarker Activity (AID 2283054); conditions: primary human coronary artery smooth muscle cells; actives raise or lower the signal;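 further: cell-surface uPAR protein level quantified by ELISA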
# [5] = read-out: Vascular cell adhesion molecule 1 (VCAM1), VCAM1 (gene 7412); assay: BSK_CASM3C_VCAM1: BioMAP Diversity Plus: CASM3C Assay for Vascular cell adhesion molecule 1 (VCAM1) Biomarker Activity (AID 2283055); conditions: primary human coronary artery smooth muscle cells; actives raise or lower the signal;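 further: VCAM-1 protein level quantified by ELISA on the cells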
# [6] = read-out: Collagen III, COL3A1 (gene 1281); assay: BSK_hDFCGF_CollagenIII: BioMAP Diversity Plus: hDFCGF Assay for Collagen III Biomarker Activity (AID 2283056); conditions: primary human foreskin fibroblasts; actives raise or lower the signal
# Method in brief: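 Response relative to DMSO, fitted in both directions, reflects ELISA-measured collagen III in human primary skin fibroblasts 24 h after compound addition.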
# [7] = read-out: Epidermal growth factor receptor (EGFR), EGFR (gene 1956); assay: BSK_hDFCGF_EGFR: BioMAP Diversity Plus: hDFCGF Assay for Epidermal growth factor receptor (EGFR) Biomarker Activity (AID 2283057); conditions: primary human foreskin fibroblasts; actives raise or lower the signal
# Method in brief: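 Primary human foreskin fibroblasts were exposed to compound for 24 h, after which cell-surface EGFR was quantified by ELISA. Activity was fitted bidirectionally against the DMSO negative control as baseline.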
# [8] = read-out: Interleukin-8 (IL8), CXCL8 (gene 3576); assay: BSK_hDFCGF_IL8: BioMAP Diversity Plus: hDFCGF Assay for Interleukin-8 (IL8) Biomarker Activity (AID 2283058); conditions: primary human foreskin fibroblasts; actives raise or lower the signal
# Method in brief: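 Fibroblast monolayers (human foreskin, hDFCGF) received test chemical for 24 h before ELISA detection of IL-8; either increases or decreases relative to DMSO count as activity.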
# [9] = read-out: Macrophage colony-stimulating factor (MCSF), CSF1 (gene 1435); assay: BSK_hDFCGF_MCSF: BioMAP Diversity Plus: hDFCGF Assay for Macrophage colony-stimulating factor (MCSF) Biomarker Activity (AID 2283060); conditions: primary human foreskin fibroblasts; actives raise or lower the signal
# Method in brief: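 fibroblasts (human foreskin, primary), 24 h post-dose; M-CSF by ELISA; bidirectional fit, DMSO = baseline.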
# [10] = BSK_hDFCGF_SRB: Viability Assessment in the BioMAP Diversity Plus: hDFCGF Assay (AID 2283061); conditions: primary human foreskin fibroblasts;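 further: cells exposed to compound for 24 h before the read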
# Method in brief: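 SRB-based viability read on primary human skin fibroblasts at 24 h: TCA fixation, 0.1% dye, 560 nm. Gain or loss of signal is fitted against the DMSO negative control.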
# [11] = read-out: TIMP metallopeptidase inhibitor 1 (TIMP1), TIMP1 (gene 7076); assay: BSK_hDFCGF_TIMP1: BioMAP Diversity Plus: hDFCGF Assay for TIMP metallopeptidase inhibitor 1 (TIMP1) Biomarker Activity (AID 2283062); conditions: primary human foreskin fibroblasts; actives raise or lower the signal
# Method in brief: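 Bidirectional curve fitting against DMSO baseline yielded this endpoint, based on ELISA detection of TIMP-1 in primary human foreskin fibroblasts exposed to compound for 24 h.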
# [12] = read-out: Monokine induced gamma interferon (MIG), CXCL9 (gene 4283); assay: BSK_hDFCGF_MIG: BioMAP Diversity Plus: hDFCGF Assay for Monokine induced gamma interferon (MIG) Biomarker Activity (AID 2283063); conditions: primary human foreskin fibroblasts; actives raise or lower the signal
# Method in brief: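 Endpoint derived by bidirectional fitting relative to DMSO; MIG quantified via ELISA in primary human foreskin fibroblasts harvested 24 h after dosing.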
# [13] = read-out: Matrix Metallopeptidase 1 (MMP1), MMP1 (gene 4312); assay: BSK_hDFCGF_MMP1: BioMAP Diversity Plus: hDFCGF Assay for Matrix Metallopeptidase 1 (MMP1) Biomarker Activity (AID 2283064); conditions: primary human foreskin fibroblasts; actives raise or lower the signal
# Method in brief: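 Primary human foreskin fibroblasts exposed to chemicals for 24 h; MMP1 measured by ELISA. Cytotoxicity tracked by SRB staining in parallel cultures; bidirectional fit relative to DMSO.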
# [14] = read-out: Plasminogen activator inhibitor-1 (PAI1), SERPINE1 (gene 5054); assay: BSK_hDFCGF_PAI1: BioMAP Diversity Plus: hDFCGF Assay for Plasminogen activator inhibitor-1 (PAI1) Biomarker Activity (AID 2283066); conditions: primary human foreskin fibroblasts; actives raise or lower the signal
# Method in brief: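 Human foreskin fibroblasts in the hDFCGF system were dosed with compound for 24 h; PAI-1 was quantified by ELISA. Bidirectional curve fitting used DMSO as negative control and baseline.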
# [15] = read-out: Intercellular Adhesion Molecule 1 (ICAM1), ICAM1 (gene 3383); assay: BSK_KF3CT_ICAM1: BioMAP Diversity Plus: KF3CT Assay for Intercellular Adhesion Molecule 1 (ICAM1) Biomarker Activity (AID 2283067); conditions: primary human keratinocytes with fibroblasts; actives raise or lower the signal
# Method in brief: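 Bidirectional curve fitting against a DMSO baseline was applied to ICAM-1 ELISA signal from primary human skin co-cultures harvested 24 h after treatment, with SRB staining of parallel wells for overt cytotoxicity.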
# [16] = read-out: Interferon-gamma inducible Protein 10 (IP10), CXCL10 (gene 3627); assay: BSK_KF3CT_IP10: BioMAP Diversity Plus: KF3CT Assay for Interferon-gamma inducible Protein 10 (IP10) Biomarker Activity (AID 2283068); conditions: primary human keratinocytes with fibroblasts; actives raise or lower the signal
# Method in brief: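 Human keratinocyte plus foreskin fibroblast primary co-culture exposed to test chemical for 24 h; IP-10 measured by ELISA. Concentration-response fitted bidirectionally against DMSO control as baseline.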
# [17] = BSK_KF3CT_SRB: Viability Assessment in the BioMAP Diversity Plus: KF3CT Assay (AID 2283069); conditions: primary human keratinocytes with fibroblasts;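 further: total protein by sulforhodamine B staining as a cytotoxicity measure; fitted for both signal gain and loss against DMSO baseline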
# Method in brief: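 Human keratinocyte and foreskin fibroblast co-culture exposed to chemical for 24 h. Total protein measured in parallel cultures by 0.1% sulforhodamine B staining after 10% TCA fixation, read at 560 nm; bidirectional fit relative to DMSO.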
# [18] = read-out: Vascular cell adhesion molecule 1 (VCAM1), VCAM1 (gene 7412); assay: BSK_hDFCGF_VCAM1: BioMAP Diversity Plus: hDFCGF Assay for Vascular cell adhesion molecule 1 (VCAM1) Biomarker Activity (AID 2283065); conditions: primary human foreskin fibroblasts; actives raise or lower the signal;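 further: VCAM-1 protein level quantified by ELISA after 24 h chemical exposure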
# Method in brief: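 Measured after 24 h chemical treatment of primary human skin fibroblasts, VCAM-1 was detected by ELISA and concentration-response analysed in both directions versus DMSO vehicle.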
# [19] = read-out: Interferon-gamma inducible Protein 10 (IP10), CXCL10 (gene 3627); assay: BSK_hDFCGF_IP10: BioMAP Diversity Plus: hDFCGF Assay for Interferon-gamma inducible Protein 10 (IP10) Biomarker Activity (AID 2283053); conditions: primary human foreskin fibroblasts; actives raise or lower the signal
# Method in brief: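 Human foreskin fibroblast primary cells (hDFCGF system) were dosed with chemical and assayed at 24 h; IP-10 measured by ELISA. Activity fitted bidirectionally relative to DMSO negative control as baseline.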
structure (smiles),measurement,setting,value
CCOc1nc(NC)nc(NC(=O)NS(=O)(=O)c2ccccc2C(=O)OC)n1,outcome,[1],inactive
same,outcome,[2],inactive
same,outcome,[3],inactive
same,outcome,[4],inactive
same,outcome,[5],inactive
same,outcome,[6],inactive
same,outcome,[7],inactive
same,outcome,[8],inactive
same,outcome,[9],inactive
same,outcome,[10],inactive
same,AC50,[11],25.5 µM (active)
same,outcome,[12],inactive
same,AC50,[13],20 µM (active)
same,AC50,[14],5.36 µM (active)
same,outcome,[15],inactive
same,AC50,[16],20 µM (active)
same,outcome,[17],inactive
CCCN(CCC)c1c([N+](=O)[O-])cc(C(F)(F)F)cc1[N+](=O)[O-],outcome,[1],inactive
same,outcome,[2],inactive
same,outcome,[3],inactive
same,outcome,[4],inactive
same,outcome,[5],inactive
same,outcome,[6],inactive
same,outcome,[7],inactive
same,outcome,[8],inactive
same,AC50,[9],28.6 µM (active)
same,AC50,[10],30.9 µM (active)
same,outcome,[11],inactive
same,outcome,[12],inactive
same,AC50,[13],4.1 µM (active)
same,AC50,[14],29.4 µM (active)
same,outcome,[15],inactive
same,AC50,[16],28.8 µM (active)
same,outcome,[17],inactive
O=[N+]([O-])c1c(Cl)c(Cl)c(Cl)c(Cl)c1Cl,outcome,[1],inactive
same,AC50,[2],24.8 µM (active)
same,outcome,[3],inactive
same,outcome,[4],inactive
same,outcome,[5],inactive
same,AC50,[6],14.9 µM (active)
same,outcome,[7],inactive
same,outcome,[8],inactive
same,AC50,[9],18 µM (active)
same,AC50,[10],31 µM (active)
same,outcome,[11],inactive
same,AC50,[12],29.3 µM (active)
same,AC50,[13],0.255 µM (active)
same,AC50,[14],28.8 µM (active)
same,outcome,[15],inactive
same,AC50,[16],17.6 µM (active)
same,AC50,[17],25.3 µM (active)
C#CCN1C(=O)COc2cc(F)c(N3C(=O)C4=C(CCCC4)C3=O)cc21,outcome,[1],inactive
same,outcome,[2],inactive
same,outcome,[3],inactive
same,outcome,[4],inactive
same,outcome,[5],inactive
same,outcome,[6],inactive
same,outcome,[7],inactive
same,outcome,[8],inactive
same,outcome,[9],inactive
same,outcome,[10],inactive
same,outcome,[11],inactive
same,outcome,[12],inactive
same,outcome,[13],inactive
same,outcome,[14],inactive
same,outcome,[15],inactive
same,outcome,[16],inactive
same,outcome,[17],inactive
CCC(C)(NC(=O)c1cc(Cl)c(C)c(Cl)c1)C(=O)CCl (stereo not given),AC50,[1],23.4 µM (active)
same,outcome,[2],inactive
same,outcome,[3],inactive
same,AC50,[4],11.5 µM (active)
same,AC50,[5],9.89 µM (active)
same,AC50,[6],11.3 µM (active)
same,AC50,[7],30.6 µM (active)
same,AC50,[8],30.9 µM (active)
same,AC50,[9],3.56 µM (active)
same,AC50,[10],7.6 µM (active)
same,AC50,[11],34.3 µM (active)
same,AC50,[12],6.77 µM (active)
same,AC50,[13],30.4 µM (active)
same,AC50,[18],5.49 µM (active)
same,AC50,[14],8.04 µM (active)
same,AC50,[15],16.5 µM (active)
same,AC50,[16],10.8 µM (active)
same,AC50,[17],31.8 µM (active)
CC(C)OC(=O)Nc1cccc(Cl)c1,outcome,[1],inactive
same,outcome,[2],inactive
same,outcome,[3],inactive
same,outcome,[4],inactive
same,outcome,[5],inactive
same,outcome,[6],inactive
same,outcome,[7],inactive
same,outcome,[8],inactive
same,outcome,[9],inactive
same,outcome,[10],inactive
same,outcome,[11],inactive
same,outcome,[12],inactive
same,outcome,[13],inactive
same,outcome,[14],inactive
same,outcome,[15],inactive
same,outcome,[16],inactive
same,outcome,[17],inactive
N#Cc1c(Cl)c(Cl)c(Cl)c(C#N)c1Cl,AC50,[1],2 µM (active)
same,outcome,[2],inactive
same,AC50,[19],0.148 µM (active)
same,AC50,[4],5.03 µM (active)
same,AC50,[5],1.62 µM (active)
same,AC50,[6],0.148 µM (active)
same,outcome,[7],inactive
same,AC50,[8],1.1 µM (active)
same,AC50,[9],1.11 µM (active)
same,AC50,[10],0.148 µM (active)
same,AC50,[11],2.58 µM (active)
same,AC50,[12],0.148 µM (active)
same,AC50,[13],0.986 µM (active)
same,AC50,[14],0.615 µM (active)
same,AC50,[15],0.786 µM (active)
same,AC50,[16],0.585 µM (active)
same,AC50,[17],1.49 µM (active)
